PubChem BioAssay (EPA / NIEHS)
Activity calls are given as the source filed them. The calls were made as follows: active = hit-call score of the fitted dose curve at least 0.9, where 1 is the maximum; inactive = score below 0.9.

Read-out: Heat shock 70 kDa protein 1 (HSPA1A), gene 3303
Test: LTEA_HepaRG_HSPA1A: Life Technologies and Expression Analysis (LTEA) Assay for Heat shock 70 kDa protein 1 (HSPA1A) using HepaRG (AID 2283502)
Details: mRNA level, 48 h; actives raise or lower the signal
Summary of the method: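 HepaRG, 48 h exposure, 8-pt half-log CRC from 100 uM in 0.5% DMSO, duplicates. Readout: TaqMan qRT-PCR of HSPA1A mRNA, housekeeping-normalized (ACTB/GAPDH/POLR2A). Bidirectional fit vs 0.5% DMSO baseline.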

Hypoxia-inducible factor 1-alpha (Homo sapiens), sequence (Q16665 whole entry, looked up): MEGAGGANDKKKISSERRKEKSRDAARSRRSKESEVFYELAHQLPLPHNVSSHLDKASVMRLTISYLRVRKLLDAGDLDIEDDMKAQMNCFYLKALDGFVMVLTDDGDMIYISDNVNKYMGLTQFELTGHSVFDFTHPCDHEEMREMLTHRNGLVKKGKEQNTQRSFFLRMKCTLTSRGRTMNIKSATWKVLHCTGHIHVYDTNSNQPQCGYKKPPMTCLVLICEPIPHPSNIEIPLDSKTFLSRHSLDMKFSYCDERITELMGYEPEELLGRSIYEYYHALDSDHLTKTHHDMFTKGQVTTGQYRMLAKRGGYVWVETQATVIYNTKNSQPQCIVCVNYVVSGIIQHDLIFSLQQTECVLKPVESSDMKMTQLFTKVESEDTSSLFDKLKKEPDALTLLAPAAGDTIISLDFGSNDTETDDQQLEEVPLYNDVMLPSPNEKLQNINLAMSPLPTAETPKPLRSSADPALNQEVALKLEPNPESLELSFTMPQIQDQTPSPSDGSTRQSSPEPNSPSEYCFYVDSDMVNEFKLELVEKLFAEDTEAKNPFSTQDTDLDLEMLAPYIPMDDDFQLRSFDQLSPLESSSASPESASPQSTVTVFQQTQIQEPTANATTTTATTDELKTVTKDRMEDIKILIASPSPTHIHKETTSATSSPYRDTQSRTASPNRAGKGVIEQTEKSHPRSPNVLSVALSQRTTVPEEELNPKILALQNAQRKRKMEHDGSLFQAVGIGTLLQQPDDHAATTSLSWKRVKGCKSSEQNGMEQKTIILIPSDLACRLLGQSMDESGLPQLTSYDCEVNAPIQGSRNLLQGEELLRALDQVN

Row | SMILES | outcome | AC50
1 | c1ccc2n[nH]nc2c1 | inactive | –
2 | Cc1oc2c(NC(=O)c3c(Cl)cccc3Cl)cccc2c1C(C)(C)O | – | 79.6 µM (active)
3 | Cc1cc(F)ccc1-c1cc(N2CC[C@@H](O)[C@H]2CO)ncc1N(C)C(=O)C(C)(C)c1cc(C(F)(F)F)cc(C(F)(F)F)c1 | – | 70.1 µM (active)
4 | CC(C)(c1cc(Br)c(O)c(Br)c1)c1cc(Br)c(O)c(Br)c1 | – | 88.6 µM (active)
5 | CN1C(=O)N(c2ccccc2Br)Cc2cnc(Nc3ccc4c(c3)OCC(CO)O4)nc21 (stereo unspecified) | – | 92.4 µM (active)
6 | CCOC(=O)O[C@H](C)OC(=O)c1ccc2c(c1)cc(C(=O)NC1CCN(C(C)C)CC1)n2Cc1cc(-c2ccc(Cl)s2)on1 | inactive | –
7 | CCCCCCCCOC(=O)c1cc(O)c(O)c(O)c1 | inactive | –
8 | CN(C)c1ccc(C(=C2C=CC(=[N+](C)C)C=C2)c2ccc(N(C)C)cc2)cc1 | – | 86.5 µM (active)
9 | COc1ccc2cc(S(=O)(=O)N[C@H](CC(=O)N[C@H](Cc3ccc(CN4[C@H](C)CCC[C@@H]4C)cc3)C(=O)N(C)C(C)C)c3ccc4c(c3)OCO4)ccc2c1 | – | 82.6 µM (active)
10 | CCN(Cc1cccc(S(=O)(=O)O)c1)c1ccc(C(=C2C=CC(=[N+](CC)Cc3cccc(S(=O)(=O)O)c3)C=C2)c2ccccc2S(=O)(=O)[O-])cc1 | inactive | –
11 | Oc1ccc2ccccc2c1 | inactive | –
12 | Clc1cc(Cl)c2c(c1)N=C1CCCCCN1C2 | inactive | –
13 | CC(C)(O)c1ccc(CNC(=O)c2cccnc2Oc2ccc3nonc3c2)cc1 | inactive | –
14 | O=C(O)Cn1c(=O)n(Cc2ccc(Br)cc2F)c(=O)c2ccc(Cl)cc21 | inactive | –
15 | CC/C(=C(/CC)c1ccc(O)cc1)c1ccc(O)cc1 | – | 75.8 µM (active)
16 | COc1cc(C(=O)NC2CCN(C)CC2)ccc1Nc1ncc2c(n1)N(C1CCCC1)CC(F)(F)C(=O)N2C | – | 31.7 µM (active)
17 | CCN(CC)C(=O)c1cc(S(=O)(=O)Cc2ccccc2)c(N2CCC(c3ccccc3)CC2)cc1N(CC)CCN(C)C | – | 24.5 µM (active)
18 | CC[C@@H]1C[C@H](N(Cc2cc(C(F)(F)F)cc(C(F)(F)F)c2)C(C)=O)c2cc(C(F)(F)F)ccc2N1C(=O)OC(C)C | inactive | –
19 | c1ccc2ccccc2c1 | inactive | –

Row | SMILES | outcome | AC50
20 | CCCCCCCCCCCO | inactive | –
21 | Cc1ccc(C(C)C)cc1 | inactive | –
22 | OC12N=C(c3ccccc3)SC1Cc1cc(Cl)ccc12 (stereo unspecified) | inactive | –
23 | CN(C)C(=O)C1(N2CCCCC2)CCN(CC[C@@]2(c3ccc(Cl)c(Cl)c3)CN(C(=O)c3ccccc3)CCO2)CC1 | – | 15.2 µM (active)
24 | O=CCCCC=O | inactive | –
25 | NCc1cccc(C2CCN(C(=O)c3ccc(C#Cc4ccccc4F)o3)CC2)c1 | inactive | –
26 | COc1cccc([C@H](O)C2CCN(CCc3ccc(F)cc3)CC2)c1OC | inactive | –
27 | CC(C)(C)c1csc(-c2cc3cc(OCc4ccccc4CC(=O)O)ccc3o2)n1 | – | 78 µM (active)
28 | O=c1[nH]sc2ccccc12 | inactive | –
29 | O=c1c(-c2ccc(O)cc2)coc2cc(O)cc(O)c12 | inactive | –
30 | CCCCCCCC[Si](OCC)(OCC)OCC | inactive | –
31 | CCCCOC(=O)CC(CC(=O)OCCCC)(OC(C)=O)C(=O)OCCCC | inactive | –
32 | CCCCCCCCN(C)CCCCCCCC | inactive | –
33 | CC[C@H](NC(=O)c1cc(F)ccc1NS(=O)(=O)c1cccc2cccnc12)c1ccccc1 | – | 12.2 µM (active)
34 | CCCCCCCCCCCC[N+](C)(C)C | – | 80.9 µM (active)
35 | O=C1CCC(C2CCCCC2)CC1 | inactive | –
36 | O=C1c2ccccc2C(=O)N1CCc1noc(-c2ccc(CN3CCCCCC3)s2)n1 | inactive | –
37 | CC1=CC(=O)/C(=C(/C)O)C(=O)O1 | inactive | –
38 | CCO[Si](CCCNC(N)=O)(OCC)OCC | inactive | –

Read-out: Hypoxia-inducible factor 1-alpha (Homo sapiens) (UniProt Q16665)
Test: LTEA_HepaRG_HIF1A: Life Technologies and Expression Analysis (LTEA) Assay for Hypoxia-inducible factor 1 (HIF1A) Trancription factor using HepaRG (AID 2283503)
Details: mRNA level, 48 h; actives raise or lower the signal
Summary of the method: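 Gain- or loss-of-signal HIF1A mRNA changes are fitted against a DMSO baseline. HepaRG cultures receive eight concentrations, highest 100 uM, for 48 h in serum-free induction medium with 0.5% DMSO.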

Row | SMILES | outcome | AC50
39 | c1ccc2n[nH]nc2c1 | inactive | –
40 | Cc1oc2c(NC(=O)c3c(Cl)cccc3Cl)cccc2c1C(C)(C)O | inactive | –
41 | Cc1cc(F)ccc1-c1cc(N2CC[C@@H](O)[C@H]2CO)ncc1N(C)C(=O)C(C)(C)c1cc(C(F)(F)F)cc(C(F)(F)F)c1 | – | 74.6 µM (active)
42 | CC(C)(c1cc(Br)c(O)c(Br)c1)c1cc(Br)c(O)c(Br)c1 | – | 74 µM (active)
43 | CN1C(=O)N(c2ccccc2Br)Cc2cnc(Nc3ccc4c(c3)OCC(CO)O4)nc21 (stereo unspecified) | – | 1.33 µM (active)
44 | CCOC(=O)O[C@H](C)OC(=O)c1ccc2c(c1)cc(C(=O)NC1CCN(C(C)C)CC1)n2Cc1cc(-c2ccc(Cl)s2)on1 | inactive | –
45 | CCCCCCCCOC(=O)c1cc(O)c(O)c(O)c1 | inactive | –
46 | CN(C)c1ccc(C(=C2C=CC(=[N+](C)C)C=C2)c2ccc(N(C)C)cc2)cc1 | – | 44.3 µM (active)
47 | COc1ccc2cc(S(=O)(=O)N[C@H](CC(=O)N[C@H](Cc3ccc(CN4[C@H](C)CCC[C@@H]4C)cc3)C(=O)N(C)C(C)C)c3ccc4c(c3)OCO4)ccc2c1 | – | 75.5 µM (active)
48 | CCN(Cc1cccc(S(=O)(=O)O)c1)c1ccc(C(=C2C=CC(=[N+](CC)Cc3cccc(S(=O)(=O)O)c3)C=C2)c2ccccc2S(=O)(=O)[O-])cc1 | inactive | –
49 | Oc1ccc2ccccc2c1 | inactive | –
50 | Clc1cc(Cl)c2c(c1)N=C1CCCCCN1C2 | inactive | –
51 | CC(C)(O)c1ccc(CNC(=O)c2cccnc2Oc2ccc3nonc3c2)cc1 | inactive | –
52 | O=C(O)Cn1c(=O)n(Cc2ccc(Br)cc2F)c(=O)c2ccc(Cl)cc21 | inactive | –
53 | CC/C(=C(/CC)c1ccc(O)cc1)c1ccc(O)cc1 | – | 85.7 µM (active)
54 | COc1cc(C(=O)NC2CCN(C)CC2)ccc1Nc1ncc2c(n1)N(C1CCCC1)CC(F)(F)C(=O)N2C | inactive | –
55 | CCN(CC)C(=O)c1cc(S(=O)(=O)Cc2ccccc2)c(N2CCC(c3ccccc3)CC2)cc1N(CC)CCN(C)C | inactive | –
56 | CC[C@@H]1C[C@H](N(Cc2cc(C(F)(F)F)cc(C(F)(F)F)c2)C(C)=O)c2cc(C(F)(F)F)ccc2N1C(=O)OC(C)C | inactive | –
57 | c1ccc2ccccc2c1 | inactive | –

Row | SMILES | outcome | AC50
58 | CCCCCCCCCCCO | inactive | –
59 | Cc1ccc(C(C)C)cc1 | inactive | –
60 | OC12N=C(c3ccccc3)SC1Cc1cc(Cl)ccc12 (stereo unspecified) | inactive | –
61 | CN(C)C(=O)C1(N2CCCCC2)CCN(CC[C@@]2(c3ccc(Cl)c(Cl)c3)CN(C(=O)c3ccccc3)CCO2)CC1 | – | 33.1 µM (active)
62 | O=CCCCC=O | inactive | –
63 | NCc1cccc(C2CCN(C(=O)c3ccc(C#Cc4ccccc4F)o3)CC2)c1 | inactive | –
64 | COc1cccc([C@H](O)C2CCN(CCc3ccc(F)cc3)CC2)c1OC | inactive | –
65 | CC(C)(C)c1csc(-c2cc3cc(OCc4ccccc4CC(=O)O)ccc3o2)n1 | – | 87.3 µM (active)
66 | O=c1[nH]sc2ccccc12 | inactive | –
67 | O=c1c(-c2ccc(O)cc2)coc2cc(O)cc(O)c12 | inactive | –
68 | CCCCCCCC[Si](OCC)(OCC)OCC | inactive | –
69 | CCCCOC(=O)CC(CC(=O)OCCCC)(OC(C)=O)C(=O)OCCCC | inactive | –
70 | CCCCCCCCN(C)CCCCCCCC | inactive | –
71 | CC[C@H](NC(=O)c1cc(F)ccc1NS(=O)(=O)c1cccc2cccnc12)c1ccccc1 | inactive | –
72 | CCCCCCCCCCCC[N+](C)(C)C | – | 83.3 µM (active)
73 | O=C1CCC(C2CCCCC2)CC1 | inactive | –
74 | O=C1c2ccccc2C(=O)N1CCc1noc(-c2ccc(CN3CCCCCC3)s2)n1 | inactive | –
75 | CC1=CC(=O)/C(=C(/C)O)C(=O)O1 | inactive | –
76 | CCO[Si](CCCNC(N)=O)(OCC)OCC | inactive | –
